The panel holds about 79,000 compounds, 15% with a hit somewhere; the sample as a whole holds those more often. The source made the active and inactive calls. No stated cut-off is given here; in the data, active means growth inhibition above about 70%; inactive means the rest.
How the values were obtained:
[1] = NCI Yeast Anticancer Drug Screen. Data for the rad52 strain (AID 147);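 further: 0% = growth of vehicle-treated control cultures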; settings: S. cerevisiae rad52 mutant growth inhibition, active compounds read high
Summary of the method: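 DNA repair-defective yeast; compound exposure; growth scored against vehicle controls.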

[2] = NCI Yeast Anticancer Drug Screen. Data for the wt1 strain (AID 149);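 further: 0% = growth of vehicle-treated wt1 cultures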; settings: S. cerevisiae wt1 strain (SPY 50644) growth inhibition, active compounds read high
Summary of the method: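 Compounds are added to wt1 yeast cultures. Growth is then measured. Inhibition is expressed relative to vehicle-treated controls.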

[3] = NCI Yeast Anticancer Drug Screen. Data for the rad50EPP+ strain (AID 151);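 further: 0% = growth of vehicle-treated control cultures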; settings: S. cerevisiae rad50 mutant strain, active compounds read high
Summary of the method: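 rad50EPP+ yeast treated with test compounds. Readout: growth vs vehicle control.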

[4] = NCI Yeast Anticancer Drug Screen. Data for the rad50 strain (AID 155);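 further: 0% = growth of vehicle-only cultures of the same strain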; settings: S. cerevisiae rad50 strain growth inhibition, active compounds read high
Summary of the method: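 Inhibition values express reduced yeast growth in compound-treated cultures relative to vehicle-treated controls.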

[5] = NCI Yeast Anticancer Drug Screen. Data for the mec2-1 strain (AID 157); settings: S. cerevisiae mec2-1 strain, active compounds read high
Summary of the method: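 Growth inhibition is read against vehicle-treated controls after compound exposure of the mec2-1 yeast strain, which is defective in DNA damage repair or cell cycle control.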

[6] = NCI Yeast Anticancer Drug Screen. Data for the rad14 strain (AID 159);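 further: 0% = growth of vehicle-treated control cultures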; settings: S. cerevisiae rad14 strain growth inhibition, active compounds read high
Summary of the method: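 A mutant yeast strain defective in DNA damage repair is treated with compound; inhibition of its growth is scored against untreated, vehicle-exposed cultures.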

[7] = NCI Yeast Anticancer Drug Screen. Data for the sgs1 mgt1 strain (AID 161);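 further: 0% = growth of cultures given vehicle only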; settings: S. cerevisiae sgs1 mgt1 strain, active compounds read high
Summary of the method: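 Percent growth inhibition was derived by comparing compound-exposed mutant yeast with vehicle-exposed cultures. The strain carries alterations in DNA damage repair.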

[8] = NCI Yeast Anticancer Drug Screen. Data for the CLN2oe strain (AID 163);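 further: 0% = growth of vehicle-only control cultures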; settings: S. cerevisiae CLN2oe strain, active compounds read high
Summary of the method: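 Compound-treated yeast; growth vs vehicle ctrl = % inhibition. Genetically altered strain (cell-cycle control).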

[9] = NCI Yeast Anticancer Drug Screen. Data for the cln2 rad14 strain (AID 165);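 further: 0% = growth equal to vehicle treated cultures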; settings: S. cerevisiae cln2 rad14 strain, active compounds read high
Summary of the method: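 Growth inhibition, relative to vehicle-treated controls, is the read-out. The test organism is a yeast strain with defined genetic alterations, cln2 rad14.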

[10] = NCI Yeast Anticancer Drug Screen. Data for the bub3 strain (AID 167); settings: S. cerevisiae bub3 mutant strain, active compounds read high
Summary of the method: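 Steps: expose the mutant yeast strain to compound; grow alongside vehicle-treated cultures; measure growth; express inhibition against the vehicle cultures.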

[11] = NCI Yeast Anticancer Drug Screen. Data for the wt2 strain (AID 169);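 further: 0% = growth of vehicle-treated yeast cultures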; settings: S. cerevisiae wt2 strain growth inhibition, active compounds read high
Summary of the method: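 Compound exposure of yeast; growth compared with vehicle controls; inhibition reported.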

[12] = NCI Yeast Anticancer Drug Screen. Data for the mlh1 strain (AID 171);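 further: 0% = growth of vehicle-treated control cultures of the same strain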; settings: S. cerevisiae mlh1 strain growth inhibition, active compounds read high
Summary of the method: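 Compounds are applied to a genetically altered yeast strain, and its growth is compared with that of vehicle-treated cultures to give percent inhibition.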

[13] = NCI Yeast Anticancer Drug Screen. Data for the sgs1 strain (AID 173);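 further: 0% = growth of vehicle-only control cultures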; settings: S. cerevisiae sgs1 mutant, active compounds read high
Summary of the method: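 Compounds applied to genetically altered yeast; growth compared with vehicle-treated cultures to give % inhibition.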

[14] = NCI Yeast Anticancer Drug Screen. Data for the mlh1 rad18 strain (AID 175); settings: S. cerevisiae mlh1 rad18 strain growth inhibition, active compounds read high
Summary of the method: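 Cells of a genetically altered yeast strain, deficient in DNA damage repair, were treated with compound. Their growth was then compared with that of vehicle-treated cultures to give inhibition.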

[15] = NCI Yeast Anticancer Drug Screen. Data for the rad18 strain (AID 177); settings: S. cerevisiae rad18 mutant growth inhibition, active compounds read high
Summary of the method: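 Compounds are applied to a repair-deficient yeast strain, and growth is compared with that of vehicle-treated cultures to give percent inhibition.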

[16] = at 5.0 µM (retest, dose inferred, filed as 0.5)
[17] = at 50.0 µM (retest, dose inferred, filed as 5.0)

Measured: growth inhibition

O=c1c2ccccc2nc(-c2ccc(Cl)cc2)n1O
active: [1]; at 1.2 µM 81% | [1]; at 3.7 µM 95% | [1]; at 11.0 µM 96% | [1]; at 33.0 µM 96% | [1]; at 100.0 µM 94% | [2]; at 3.7 µM 89% | [2]; at 11.0 µM 96% | [2]; at 33.0 µM 96% | [2]; at 100.0 µM 96% | [3]; at 3.7 µM 85% | [3]; at 11.0 µM 91% | [3]; at 33.0 µM 91% | [3]; at 100.0 µM 90% | [4]; at 1.2 µM 80% | [4]; at 3.7 µM 93% | [4]; at 11.0 µM 96% | [4]; at 33.0 µM 95% | [4]; [17] 98% | [4]; at 50.0 µM 97% | [4]; at 100.0 µM 95% | [5]; at 11.0 µM 83% | [5]; at 33.0 µM 84% | [5]; [17] 97% | [5]; at 50.0 µM 96.7% | [5]; at 100.0 µM 88% | [6]; at 1.2 µM 98% | [6]; at 3.7 µM 98% | [6]; at 11.0 µM 98% | [6]; at 33.0 µM 98% | [6]; at 100.0 µM 98% | [7]; [17] 98% | [7]; at 50.0 µM 96.7% | [8]; at 33.0 µM 73% | [8]; at 100.0 µM 71% | [9]; [17] 84% | [9]; at 50.0 µM 87.8% | [10]; at 3.7 µM 75% | [10]; at 11.0 µM 78% | [10]; at 33.0 µM 82% | [10]; [17] 97% | [10]; at 50.0 µM 87.5% | [10]; at 100.0 µM 72% | [11]; at 1.2 µM 92% | [11]; at 3.7 µM 96% | [11]; at 11.0 µM 96% | [11]; at 33.0 µM 96% | [11]; at 100.0 µM 96% | [12]; at 1.2 µM 72% | [12]; at 3.7 µM 90% | [12]; at 11.0 µM 93% | [12]; at 33.0 µM 92% | [12]; at 100.0 µM 94% | [13]; at 1.2 µM 96% | [13]; at 3.7 µM 96% | [13]; at 11.0 µM 97% | [13]; at 33.0 µM 96% | [13]; at 100.0 µM 95% | [14]; [17] 98% | [14]; at 50.0 µM 96.1% | [15]; at 1.2 µM 94% | [15]; at 3.7 µM 96% | [15]; at 11.0 µM 97% | [15]; at 33.0 µM 96% | [15]; at 100.0 µM 95%
inactive: [2]; at 1.2 µM 61% | [3]; at 1.2 µM 47% | [4]; [16] 28% | [5]; at 1.2 µM 50% | [5]; at 3.7 µM 56% | [5]; [16] 10% | [7]; [16] 46% | [8]; at 1.2 µM 21% | [8]; at 3.7 µM 26% | [8]; at 11.0 µM 66% | [9]; [16] -23% | [10]; at 1.2 µM 62% | [10]; [16] 23% | [14]; [16] 48%

N#C/C(=C\NC(=S)Nc1ccc(S(N)(=O)=O)cc1)C(=O)c1ccc2ccccc2c1
inactive: [1]; at 1.2 µM -2% | [1]; at 3.7 µM -1% | [1]; at 11.0 µM 0% | [1]; at 33.0 µM -3% | [1]; at 100.0 µM 3% | [2]; at 1.2 µM 2% | [2]; at 3.7 µM 3% | [2]; at 11.0 µM 1% | [2]; at 33.0 µM 1% | [2]; at 100.0 µM 3% | [3]; at 1.2 µM -1% | [3]; at 3.7 µM -3% | [3]; at 11.0 µM 0% | [3]; at 33.0 µM 0% | [3]; at 100.0 µM -2% | [4]; at 1.2 µM -5% | [4]; at 3.7 µM -16% | [4]; [16] 57% | [4]; at 11.0 µM -18% | [4]; at 33.0 µM -2% | [4]; at 50.0 µM -13.3% | [4]; at 100.0 µM -1% | [5]; at 1.2 µM 0% | [5]; at 3.7 µM 2% | [5]; at 11.0 µM 2% | [5]; at 33.0 µM 5% | [5]; at 50.0 µM -3.5% | [5]; at 100.0 µM -1% | [6]; at 1.2 µM -1% | [6]; at 3.7 µM -1% | [6]; at 11.0 µM 1% | [6]; at 33.0 µM 2% | [6]; at 100.0 µM 6% | [7]; [16] 25% | [7]; at 50.0 µM -13.2% | [8]; at 1.2 µM -2% | [8]; at 3.7 µM -4% | [8]; at 11.0 µM -4% | [8]; at 33.0 µM 0% | [8]; at 100.0 µM -1% | [9]; at 50.0 µM 39.2% | [10]; at 1.2 µM -2% | [10]; at 3.7 µM -1% | [10]; at 11.0 µM -2% | [10]; at 33.0 µM -3% | [10]; at 50.0 µM -16.1% | [10]; at 100.0 µM -3% | [11]; at 1.2 µM -1% | [11]; at 3.7 µM -1% | [11]; at 11.0 µM -1% | [11]; at 33.0 µM 0% | [11]; at 100.0 µM -1% | [12]; at 1.2 µM -1% | [12]; at 3.7 µM 1% | [12]; at 11.0 µM 1% | [12]; at 33.0 µM 3% | [12]; at 100.0 µM 5% | [13]; at 1.2 µM 0% | [13]; at 3.7 µM 2% | [13]; at 11.0 µM 0% | [13]; at 33.0 µM 7% | [13]; at 100.0 µM 9% | [14]; at 50.0 µM 22.1% | [15]; at 1.2 µM -9% | [15]; at 3.7 µM -1% | [15]; at 11.0 µM 0% | [15]; at 33.0 µM -1% | [15]; at 100.0 µM 5%
active: [4]; [17] 97% | [5]; [16] 87% | [5]; [17] 95% | [7]; [17] 96% | [9]; [16] 92% | [9]; [17] 78% | [10]; [16] 99% | [10]; [17] 91% | [14]; [16] 84% | [14]; [17] 97%
